High-throughput results deposited in PubChem by several laboratories.
The list is not random: actives were taken first. Their share in the collection is about 2.2%.
Hsp70 activator: Hsp70 transcriptional activation, primary screen; HeLa Hsp70 promoter luciferase reporter, luminescence; scaled: vehicle 0, proteasome-inhibitor control 100%; AID 1203; 200,000 tested, 0.04% active; activation, % at 10 µM;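 active = activation above the mean across all tested compounds plus 3 SD, cutoff set per campaign, cut at about 5.5% in these data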
GalR3 antag: antagonists of human GalR3; HEK293 GalR3-CNG cAMP membrane potential fluorescence; galR3 body fused to GalR1 C-terminus; inhibition, % at 3 µM; 360,000 tested, 0.44% active; AID 651719;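 active = inhibition above the screen-wide average plus 3 SD, cut at about 13% in these data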;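 also: forskolin and galanin both at EC90 stimulate the cells; cAMP rise reported by CNG channel membrane potential dye signal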
Target sequence (O60755 1-299 limits assumed): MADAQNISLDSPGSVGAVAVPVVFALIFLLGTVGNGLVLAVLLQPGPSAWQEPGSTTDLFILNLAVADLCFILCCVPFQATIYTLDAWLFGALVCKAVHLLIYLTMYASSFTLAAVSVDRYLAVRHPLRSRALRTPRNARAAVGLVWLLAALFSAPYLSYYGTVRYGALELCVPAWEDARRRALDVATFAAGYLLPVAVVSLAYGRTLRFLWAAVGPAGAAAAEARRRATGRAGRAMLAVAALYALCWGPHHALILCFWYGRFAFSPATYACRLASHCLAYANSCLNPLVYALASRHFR
SMARCA2 activ: activators of SMARCA2 function; activation, % at 9.1 µM; 370,000 tested, 1% active; MG213 cells, MMTV-luciferase reporter, dexamethasone, overnight; in the data active = activation above about 7.8%
GAA850 FXN act: frataxin GAA850 promoter activation. HEK293 lucGAA850 FXN promoter luciferase reporter, 24 h; percent of 10 µM SAHA response. activation, % at 6 µM. 360,000 tested, 0.56% active;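 active = activation above the average of all compounds screened plus 3 SD, cutoff fixed separately per campaign, cut at about 7.5% in these data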
HIF act: HIF pathway transcriptional activation; activation, % at 7.5 µM (by protocol); U2OS HRE-luciferase reporter, luminescence; normalized: DMSO 0%, desferrioxamine 100%; 300,000 tested, 0.32% active; AID 1910;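 active = mean activation of at least 10% of the iron chelator positive control signal, with at least half of replicates also reaching 10%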
GalR3 conf: confirmation of human galanin receptor 3 antagonists; HEK293 GalR3 CNG cAMP biosensor, membrane potential fluorescence; galR3 fused to GalR1 carboxy tail; challenged with forskolin and galanin at EC90; AID 652245; inhibition, % at 3 µM; shares compounds with GalR3 antag; 1,600 tested, 59% active;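 active = inhibition above the primary screen's cutoff, the mean inhibition of all screened compounds plus 3 SD, cut at about 13% in these data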
HEK-CNG parental: parental cell agonism counter-screen for GalR3 antagonists | AID 652268 | shares compounds with GalR3 antag | HEK293-CNG parental cells, cAMP membrane potential fluorescence; normalised: DMSO wells 0%, forskolin wells 100% | 1,600 tested, 10% active | activation, % at 3 µM; in the data active = activation above about 1.3%
Of the large screens only hits and unclear results are named; the others gave an inactive call (follow-up assays come after a bar, where shown).

COc1cccc(C2=NOC(C(=O)NCC3CCCO3)C2)c1 (stereo not given)	GalR3 antag 35 | GalR3 conf inactive | HEK-CNG parental inactive
COc1cc2c(cc1OC)-c1cc(Nc3ccccc3C)nc(=O)n1CC2	GalR3 antag 46 (no result: Hsp70 activator) | GalR3 conf 53 | HEK-CNG parental inactive
COc1ccccc1NC(=O)c1ccc2nc(C)sc2c1	none (no result: Hsp70 activator)
COc1ccc(/C=C/C(=O)c2cc3cccc(OC)c3oc2=O)cc1	GalR3 antag 24 | GalR3 conf inactive | HEK-CNG parental inactive
CCOC(=O)c1cc2cc([N+](=O)[O-])cc(OC)c2oc1=O	none
O=S1(=O)c2ccc(Br)cc2OC[C@H](Cc2ccccc2)N1Cc1cn(Cc2ccc(Cl)cc2)nn1	none (no result: Hsp70 activator, GalR3 antag, GAA850 FXN act, HIF act)
CC(C)C(=O)N1CCC(Oc2cccnc2)CC1	none (no result: Hsp70 activator, GalR3 antag, GAA850 FXN act, HIF act)
COc1cccc2sc3cc(C#CC4(O)CCCCC4)ccc3c(=O)c12	none (no result: Hsp70 activator, HIF act)
CC(Sc1nc(N)c2c3c(sc2n1)CSC(C)(C)C3)C(=O)Nc1ccccc1 (stereo not given)	GalR3 antag 54 | GalR3 conf 45 | HEK-CNG parental inactive
O=C(N/N=C/c1ccc(O)c(O)c1)N/N=C/c1ccc(O)c(O)c1	GalR3 antag 13 (no result: Hsp70 activator) | GalR3 conf inactive | HEK-CNG parental inactive
CN1C2=NCCN2C(=O)c2cc(Cl)ccc21	none (no result: Hsp70 activator)
CC1CCN(C(=O)/C(=C\c2cccs2)NC(=O)c2ccccc2)CC1	GalR3 antag 19 | GalR3 conf inactive | HEK-CNG parental inactive
CCCN1CCN(CCCNC(=O)c2ccc3c(=O)n(CCc4ccccc4)c(=O)[nH]c3c2)CC1	none (no result: Hsp70 activator)
CC1(c2nnnn2Cc2ccccc2)CSCC(=O)N1Cc1cccs1 (stereo not given)	none (no result: Hsp70 activator, GalR3 antag, GAA850 FXN act, HIF act)
COC(=O)[C@]1(Cc2ccccc2)N[C@H](CN(C)C(=O)Nc2ccccc2)[C@@H]2C(=O)N(Cc3ccccc3)C(=O)[C@@H]21	none (no result: Hsp70 activator, HIF act)
COc1ccccc1-c1cc(NC=O)c2ncc(-c3ccc(S(C)(=O)=O)cc3)n2c1	GalR3 antag 14 (no result: Hsp70 activator, HIF act) | GalR3 conf 30 | HEK-CNG parental inactive
CC1CCN(C(=O)c2cc3c(ccc4ccccc43)o2)CC1	none (no result: Hsp70 activator)
COc1ccc(C(=O)C[n+]2ccc3c(c2)nc(Cc2ccccc2)n3C)cc1	none (no result: Hsp70 activator, GalR3 antag, GAA850 FXN act, HIF act)
Cc1ccc(NC(=O)CNc2ccc(Cl)c(Cl)c2)cc1S(=O)(=O)N(C)C	GalR3 antag 45 | GalR3 conf 90 | HEK-CNG parental inactive
Cc1ccc(S(=O)(=O)N2CCC(C(=O)NCc3ccccc3CN3CCCC3)CC2)cc1	none (no result: Hsp70 activator, HIF act)
CCc1c(C(=O)Nc2ccc(OC)c(Cl)c2)[nH]c(C)c1C(C)=O	GalR3 antag 28 | GalR3 conf 13 | HEK-CNG parental inactive
CN(Cc1ccc(OC(F)F)cc1)C(=O)c1cccc(S(=O)(=O)N2CCN(Cc3ccccc3)CC2)c1	GalR3 antag 22 (no result: Hsp70 activator, HIF act) | GalR3 conf 88 | HEK-CNG parental inactive
CCOc1ccc(OCc2ccc(C(=O)N/N=C(\C)c3ccccn3)cc2)cc1	none
CCNCC(=O)Nc1ccc(N2CCOCC2)cc1	none
Cc1cc(C(=O)N/N=C(\CCC(=O)O)c2cccs2)c2ccccc2n1	GalR3 antag 17 | GalR3 conf inactive | HEK-CNG parental inactive
Cc1onc(-c2ccccc2Cl)c1C(=O)NNC(=O)c1cccc(F)c1	GalR3 antag 13 (no result: Hsp70 activator) | GalR3 conf 15 | HEK-CNG parental inactive
O=C(NC1CCCCN(Cc2cccc(C(F)(F)F)c2)C1=O)c1ccc(Cl)c(Cl)c1 (stereo not given)	none (no result: Hsp70 activator, GalR3 antag, GAA850 FXN act, HIF act)
CS(=O)(=O)N1CCN(c2ccc(NC(=O)c3cc4ccccc4o3)cc2)CC1	none (no result: Hsp70 activator)
CN=c1scc(-c2ccc([N+](=O)[O-])cc2)n1/N=C/c1ccco1	none
CCCCCN1CCCCC(NC(=O)c2cccc(C(F)(F)F)c2)C1=O (stereo not given)	none (no result: Hsp70 activator, GalR3 antag, GAA850 FXN act, HIF act)
O=C(Nc1ccc(Cl)c(S(=O)(=O)N2CCOCC2)c1)c1ccncc1	GalR3 antag 43 (no result: Hsp70 activator, HIF act) | GalR3 conf inactive | HEK-CNG parental inactive
Cc1ccc(NC(=O)COc2cccc(C)c2C)cc1S(=O)(=O)N1CCCCCC1	none (no result: Hsp70 activator)
CCc1ccc(CN(C)C(=O)c2cc(COc3cccc4cnccc34)on2)cc1	GalR3 antag 14 (no result: Hsp70 activator) | GalR3 conf 84 | HEK-CNG parental inactive
CCCCCCC12C(=Cc3cc(C)ccc31)c1ccccc1C(CC(=O)NCc1ccccc1)N2C(=O)OC (stereo not given)	none (no result: Hsp70 activator, GAA850 FXN act, HIF act)
O=C(OCc1cn(Cc2cccc(F)c2)nn1)N1CCOCC1	none (no result: Hsp70 activator, GalR3 antag, GAA850 FXN act, HIF act)
COc1ccc(NC(=O)C2=Cc3ccccc3OC2)cc1	none
COc1ccc(/C=N/N=C2/NC(=O)C(CC(=O)O)S2)cc1OS(=O)(=O)c1ccccc1 (stereo not given)	none
COc1ccc(C(NC(C)=O)c2nccc3cc(OC)c(OC)cc23)cc1OC (stereo not given)	GalR3 antag 23 (no result: Hsp70 activator) | GalR3 conf inactive | HEK-CNG parental inactive
Cc1ccc(NN2C(=O)C=CC2=O)cc1	none (no result: HIF act)
CC(=O)N1CCN(c2ccc(N3CCN(Cc4ccccc4)[C@H](C)C3)c(C)c2)[C@H](C)C1	none (no result: Hsp70 activator, GAA850 FXN act, HIF act)
COc1cccc(CNC(=O)[C@H]2CCCN2C(=O)[C@H]2CCCN2C(=O)c2ccccc2C(F)(F)F)c1	none (no result: Hsp70 activator, GAA850 FXN act, HIF act)
C=CCn1c(SC2CCOC2=O)nc2sc(C)c(C)c2c1=O (stereo not given)	GalR3 antag 35 | GalR3 conf 36 | HEK-CNG parental inactive
CSc1ccccc1C(=O)Nc1ccccc1C	none
O=C1/C(=C/c2cccc([N+](=O)[O-])c2)CCc2ccccc21	GalR3 antag 16 | GalR3 conf inactive | HEK-CNG parental inactive
O=C(NC1CCCCCCC1)c1cc(COc2ccc3ncccc3c2)on1	GalR3 antag 68 | GalR3 conf 92 | HEK-CNG parental inactive
C/C(=N\NC(=O)C(c1ccccc1)c1ccccc1)c1ccc(O)cc1	none (no result: Hsp70 activator)
Cc1onc(-c2ccccc2)c1-c1nc2ccccc2c(=O)o1	GalR3 antag 16 | GalR3 conf 13 | HEK-CNG parental 2.0
CN(C)/C=N/c1nc2nccc(-c3cccs3)n2n1	GalR3 antag 13 | GalR3 conf inactive | HEK-CNG parental inactive
CCOC(=O)[C@@]12CCCC=C1N(CCc1ccc(Cl)cc1)C(=O)[C@H]2CC(=O)NCc1cccs1	none (no result: Hsp70 activator, GalR3 antag, GAA850 FXN act, HIF act)
C=C1C(=O)C23CCC4C(C)(C(=O)OC)CCCC4(C)C2CCC1(O)C3 (stereo not given)	GalR3 antag 37 (no result: Hsp70 activator, HIF act) | GalR3 conf 48 | HEK-CNG parental 1.6
